# BCLXL inh: blocks human Bcl-xL binding to Bim BH3 peptide; Q07817; GST-Bcl-xL / FITC-Bim BH3 peptide fluorescence polarization; inhibition, % at 10.9 µM; 0.7% of 320,000 active;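 active means inhibition above the mean of all tested compounds plus 3 SD, cutoff set per campaign, cut at about 30% in these data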;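 further: 0% = DMSO wells and 100% = unlabeled Bim-BH3 peptide competitor; inhibitors lower millipolarization by displacing the labeled peptide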
# Target sequence (Q07817 whole entry, looked up): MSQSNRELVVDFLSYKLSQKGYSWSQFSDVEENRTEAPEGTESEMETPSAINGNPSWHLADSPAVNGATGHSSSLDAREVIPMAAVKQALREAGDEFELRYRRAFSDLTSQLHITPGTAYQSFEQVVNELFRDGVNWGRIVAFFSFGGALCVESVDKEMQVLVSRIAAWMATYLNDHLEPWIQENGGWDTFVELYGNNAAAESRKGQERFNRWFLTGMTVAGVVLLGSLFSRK
# MCL1-BIM inh: disrupts human MCL1 binding to BIM-BH3 peptide. 0.68% of 320,000 active. AID 2057. GST-MCL1 / FITC-Bim-BH3 fluorescence polarization. inhibition, % at 10.9 µM;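 active means inhibition above the mean inhibition of all tested compounds plus 3 SD, set per campaign, cut at about 40% in these data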;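 further: 0% = DMSO wells and 100% = unlabeled Bim-BH3 peptide control; higher means more loss of mP so more displacement of Bim peptide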
# Mcl1-Bid inh: disrupts binding of human Mcl-1 to Bid peptide; Q07820; TR-FRET Mcl-1/Bid-Dy647 peptide binding, 1536-well; inhibition, % at 21.7 µM; 0.97% of 220,000 active; AID 1021;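 active means compounds that cut the binding signal by more than half at the single screening dose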;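 further: His-tagged Mcl-1 with europium anti-His antibody binding Bid BH3 peptide; 0% = Mcl-1 plus peptide wells and 100% = peptide-only wells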
# Bim-Mcl-1: human Bim-Mcl-1 interaction inhibition. AID 1009. 0.1% of 190,000 active. inhibition, % at 10 µM. Bead-based flow cytometry, Bim peptide-Mcl-1 binding; in the data active means inhibition above about 40%;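 further: 0% = no compound tracer wells and 100% = peptide blocker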
# Mcl1-Noxa inh: disrupts binding of human Mcl-1 to Noxa peptide | Q07820 | TR-FRET Mcl-1/Noxa peptide binding, 2 h | inhibition, % at 21.7 µM | 1.5% of 220,000 active | AID 1022;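 active means compounds that cut the protein-peptide binding signal by more than 50% relative to plate controls in a single-dose test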;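 further: His-tagged Mcl-1 with rhodamine Noxa BH3 peptide and terbium anti-His antibody; 0% = Mcl-1 plus Noxa peptide wells and 100% = peptide-only wells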
# GLD-1 TGE inh: GLD-1-TGE RNA interaction inhibition (C. elegans) | Q17339 | inhibition, % at 5.96 µM | purified GLD-1 + fluorescein TGE RNA, fluorescence polarization | 0.44% of 320,000 active;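 active means percent inhibition above a per-plate cutoff, the plate mean of test compounds plus 3 SD, cut at about 30% in these data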;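 further: 0% = DMSO wells with GLD-1 and probe and 100% = wells lacking GLD-1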
# BCLXL inh confirm: Bcl-xL (human) inhibition, MCL1 counter-screen confirmation; shares compounds with MCL1-BIM inh; GST-Bcl-xL / FITC-Bim BH3 peptide FP binding; inhibition, % at 10.9 µM; 54% of 1,700 active;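 active means inhibition above a cutoff equal to the mean inhibition of all tested compounds plus 3 SD, cut at about 30% in these data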;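 further: 0% = DMSO wells and 100% = unlabeled Bim BH3 control peptide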
# MCL1 inh confirm: confirmation of human MCL1 and BIM-BH3 interaction inhibitors | shares compounds with MCL1-BIM inh | GST-MCL1 / FITC-Bim-BH3 fluorescence polarization | inhibition, % at 10.9 µM | 61% of 1,700 active;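 active means inhibition above the average of all tested compounds plus 3 SD, cut at about 40% in these data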;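 further: 0% = DMSO wells and 100% = unlabeled Bim-BH3 control peptide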
# GLD-1 TGE cf: GLD-1 TGE RNA interaction inhibition, confirmation; 10% of 550 active; inhibition, % at 5.96 µM; GLD-1/FL-TGE RNA fluorescence polarization, biochemical; shares compounds with GLD-1 TGE inh;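 active means average inhibition across triplicates above the hit cutoff set in the primary screen, cut at about 32% in these data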;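 further: 0% = GLD-1 with RNA probe and DMSO and 100% = wells lacking GLD-1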
# Numbers without * were called inactive; . = no result given. In the library only some 2.3% were active in any assay of this set; here they are far more common.
SMILES,BCLXL inh,MCL1-BIM inh,Mcl1-Bid inh,Bim-Mcl-1,Mcl1-Noxa inh,GLD-1 TGE inh,GLD-1 TGE cf,others
Cc1cc2cc(CNC(=O)c3ccc4c(c3)OCO4)ccc2n1C,33*,29,-15,0,30,44*,6,
Oc1cc(O)c2c(c1)O[C@H](c1ccc(O)c(O)c1)[C@@H](O)C2,11,12,-50,.,15,9,.,
CN1CCC2(CC1)C1CN(C)CC=C1C(C#N)=C(N)C2(C#N)C#N (stereo unspecified),120*,140*,-24,-1,-8,20,.,BCLXL inh confirm=117*;MCL1 inh confirm=146*
O=C(CNC(=O)c1cccnc1)N/N=C/c1ccc(O)cc1O,21,20,.,.,.,33*,11,
CCOC(=O)c1ccc(NC(=O)[C@@H](NC(N)=O)C(C)C)cc1,110*,120*,-37,.,-4,98*,-2,BCLXL inh confirm=0;MCL1 inh confirm=-2
CCc1nnc(NC(=O)c2ccc(COc3ccccc3C)o2)s1,1,-1,.,.,.,-2,.,
CCCCn1c(N)c(NCCC)c(=O)[nH]c1=O,35*,50*,-73,-10,0,31*,9,BCLXL inh confirm=29;MCL1 inh confirm=39
O=C(O)c1cccc(-n2cccc2/C=C2/SC(=O)N(CC(=O)N3CCCC3)C2=O)c1,5,13,.,.,.,-4,.,
CCc1ccccc1OCC(=O)NNCC(=O)Nc1cccc(C#N)c1,-6,-8,.,.,.,0,.,
Nc1nnnn1/N=C/c1cc(Cl)cc(Cl)c1OCc1ccc(Cl)cc1Cl,4,11,-22,0,9,-7,.,
CC(=O)Nc1ccc(NC(=O)COC(=O)c2c3c(nc4ccccc24)CCN(Cc2ccccc2)C3)cc1,8,-1,-14,-3,2,-3,.,
Cc1cc(C(=O)Nc2nncs2)oc1C,6,2,.,.,.,4,.,
COc1cc(S(=O)(=O)Nc2cccc3cn[nH]c23)c(OC)cc1Cl,1,-1,.,.,.,2,.,
COc1cccc(/C=N/Nc2nn3cnnc3c3ccccc23)c1,-1,4,-2,17,.,0,.,
COc1cc2c3nnc(-c4ccc(F)cc4)c-3cn(Cc3ccccc3)c2cc1OC,82*,68*,-25,1,-12,-2,.,BCLXL inh confirm=64*;MCL1 inh confirm=63*
Cc1ccccc1N=C(N)Nc1ccccc1C,63*,71*,.,.,.,43*,43*,BCLXL inh confirm=63*;MCL1 inh confirm=85*
CCN(CC)c1ccc2cc(-c3nc4ccccc4[nH]3)c(=O)oc2c1,81*,76*,96*,3,26,42*,.,BCLXL inh confirm=89*;MCL1 inh confirm=105*
Cc1coc2c1c(C)cc1oc(=O)c(CC(=O)NCCCCCC(=O)O)c(C)c12,7,7,.,.,.,-11,.,
CC(C)OC(=O)c1cc(=O)[nH]c2ccccc12,5,3,7,2,12,-1,.,
CNc1ccccc(-c2ccc3ccccc3n2)c1=O,48*,58*,-91,2,43,35*,-5,BCLXL inh confirm=79*;MCL1 inh confirm=95*
COc1ccc(C(CNC(=O)c2oc3ccc(F)cc3c2C)N2CCCCC2)cc1 (stereo unspecified),0,-5,.,.,.,0,.,
Cc1cc(O)c(CN(C)C)c2c1C(=O)/C(=C/c1ccco1)O2,62*,61*,.,.,.,26,.,BCLXL inh confirm=78*;MCL1 inh confirm=89*
CCCCCN1CC(=O)N2Cc3[nH]c4ccccc4c3C[C@H]2C1=O,-3,-8,.,.,.,6,.,
COc1ccc(N2CC(C(=O)N(CC(C)C)c3c(N)n(Cc4ccccc4)c(=O)[nH]c3=O)CC2=O)c(OC)c1 (stereo unspecified),-8,-12,.,.,.,-2,.,
Cc1c(NC(=O)C(C)OC(=O)CCc2c[nH]c3ccccc23)c(=O)n(-c2ccccc2)n1C (stereo unspecified),-10,-16,.,.,.,8,.,
Cc1c(CCC(=O)O)c(=O)n2c([nH]c3ccccc32)c1C#N,1,-5,-76,0,18,4,.,
Cc1ccc(/C=C2/NC(=O)N(Cc3ccccc3)C2=O)o1,38*,49*,-27,2,45,50*,-88,BCLXL inh confirm=-48;MCL1 inh confirm=-83
O=C(Cc1ccc(-c2ccccc2)cc1)Nc1ncccc1O,25,29,.,.,.,31*,0,

# Source: PubChem (several laboratories)
